Dicer processing: inhibitors of human Dicer processing of pre-microRNA; z-score at 25 µM; 47,000 compounds, 6% hits; Q9UPY3; cat-ELCCA pre-miR-21 Dicer processing, chemiluminescence; hits give high values; AID 1347074; in the data active means z-score above about 3, passing the limit was not always enough;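 further: plate controls were vehicle for no effect and no enzyme for full effect; higher signal means more uncleaved substrate so more Dicer inhibition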
* hit, by the source's call. This excerpt belongs to a sample that is enriched for hits.

SMILES	Dicer processing
O=C(Nc1cccc(Cl)c1)Nc1ccc2nnsc2c1	1.4
CCCc1ccc(SC(=O)N(C)C)cc1O	-0.4
O=C(O)CSCC(=O)NC1CCN(Cc2c(F)cccc2Cl)CC1	0.47
CC(C)(C)c1ccc(N2C(=N)SCC2=O)cc1	0.2
Cc1ccc(S(=O)(=O)NCCCN(C)C)cc1	2.8
CCOC(=O)c1c[nH]c2ccc(F)c(C#N)c2c1=O	0.23
Cn1c(=O)c2[nH]c(CN3CCOCC3)nc2n(C)c1=O	-2.3
Cc1cc2cc3c(=O)n(C)c(=O)n(C)c3nc2cc1C	0.47
O=C1C(=O)N(CCCN2CCOCC2)C(c2ccccc2)/C1=C(\O)c1ccc(Br)cc1 (stereo not given)	2.3
CC1CCC2C(=O)N(c3cccc(O)c3)C(=O)C2C1 (stereo not given)	1.1
COc1cc2nc(-c3cccc(Br)c3)oc(=O)c2cc1OC	27*
CCCNC(=O)CN1C(=O)NC2NC(=O)NC21 (stereo not given)	4*
CCOc1ccc2nc(SC3CC(=O)N(c4cc(OC)ccc4OC)C3=O)sc2c1 (stereo not given)	0.17
COc1ccc(C2C(C(=O)OCC(C)C)=C(C)NC3=C2C(=O)CC(c2ccccc2)C3)c(OC)c1 (stereo not given)	1.1
CC(C)CCn1c(NCc2ccco2)nc2c1c(=O)[nH]c(=O)n2C	3.6*
CCOc1ccc(C2c3c(oc4ccccc4c3=O)C(=O)N2c2nc(C)c(C)s2)cc1OC (stereo not given)	-0.42
CC1=C(C(=O)OC(C)C)C(c2ccc(Cl)cc2)n2c(nc3ccccc32)N1 (stereo not given)	-1.3
C/C(Nc1ccccc1C)=C1/CCOC1=O	4*
CCCCOC(=O)CCc1nc2ccccc2[nH]c1=O	0.6
COc1cc(/C=N/N=C2/SC(CC(=O)O)C(=O)N2C)cc(OC)c1OC (stereo not given)	2.5
O=C1NC(c2ccccc2)=N/C1=C/c1ccccc1	-0.81
COc1ccc(Nc2nc(-c3sc(C)nc3C)cs2)cc1	0.54
O=C(O)[C@H]1CCCN1C(=O)OCc1ccccc1	0.57
Cc1oc(C(C)(C)C)cc1-c1cc(N)n(C)n1	0.85
CC1=CC(C)(C)N(C(=O)CSc2nc3ccccc3[nH]2)c2ccccc21	-0.12
SMILES	Dicer processing
C#CCOC(=O)NC(=O)c1ccc(Oc2cc(Cl)cc(Cl)c2)c([N+](=O)[O-])c1	0.75
Cc1nc(N2CCN(Cc3ccc4c(c3)OCO4)CC2)[nH]c(=O)c1CCC(C)C	3.7*
Cc1ccc(C2c3c(n(C)c(=O)n(C)c3=O)N=C3c4ccccc4C(=O)C32)cc1Cl (stereo not given)	-0.7
CC1(C)CC(=O)c2sc(NC(=O)COc3ccc(Cl)cc3)nc2C1	1.9
Cc1[nH]ncc1-c1nc(-c2ccc(Cl)cc2)no1	-0.2
CCOC(=O)c1ccc2nc3c(nc2c1)C(O)=C3O	8.5
CC1=C(C(=O)Nc2cccc(F)c2)C(c2ccsc2)C2=C(CC(C)(C)CC2=O)N1 (stereo not given)	3.7*
C=C1SC(=Nc2cccc(OC)c2)N(C(=O)C(c2ccccc2)C2CCCC2)C1(C)C (stereo not given)	-2.5
O=C(CCc1nc2ccccc2[nH]c1=O)OCc1ccc(Br)cc1	1.6
N#C/C(=C\NCc1cc(C(F)(F)F)cc(C(F)(F)F)c1)S(=O)(=O)c1ccc(Cl)c(Cl)c1	-1.7
CC1=NN(c2ccc(C(=O)O)cc2)C(=O)C1	-2.2
C(=N\OCc1nnc(-c2ccc3ccccc3c2)o1)/c1cccc2c1OCO2	-1.7
CS(=O)(=O)NCCSc1nnnn1-c1ccccc1	-0.83
O=C(O)c1ccc(N2C(=O)C3CCCCC3C2=O)cc1 (stereo not given)	-0.32
O=c1oc(-c2ccc(Br)cc2)nc2scc(-c3cccs3)c12	0.83
O=C(c1cccnc1)N(c1ccc2oc(=O)sc2c1)S(=O)(=O)c1ccc(Cl)cc1	10*
CCCSc1sc(C(=O)OC)c2c1C(=O)CC(C)(C)C2	-0.81
CC(C)(C)c1cn2nc(C(C)(C)C)sc2n1	0.91
O=S(=O)(Nc1ccc(C(F)(F)F)cc1Cl)c1ccc(Br)s1	0.19
COC(=O)COc1ccc2c(c1)C(=O)c1cc(OCC(=O)OC)ccc1-2	-4.1
CN(C)CCCNC(=O)C(=O)Nc1ccccc1Oc1ccc(Cl)cc1Cl	0.16
O=C(c1ccccc1)c1nn(-c2cccc(Cl)c2)c2nc(=O)c(Cc3ccccc3)nn12	-0.08
CC(=O)N1c2ccccc2CC1S(=O)(=O)O (stereo not given)	-1.3
Cc1nnc(SCC(=O)Nc2ccc(F)cc2F)s1	0.78
COc1cccc(N2CC(=O)N(N)CC2=O)c1	3.8*
Cc1nccn1CC(=O)N1c2ccccc2Sc2ccccc21	5.5*
Cc1ccc(C2CC(C(F)(F)F)n3nc(C(=O)NCc4c(C)nn(C)c4C)c(Cl)c3N2)cc1 (stereo not given)	-1.2
CC(=O)Nc1nc2ccc(NC(=O)c3c([N+](=O)[O-])cnn3C)cc2s1	1.1
C1=Cn2nc(/C=C/c3c[nH]c4ccccc34)nc2-c2ccccc2O1	4.2*
